The structures appear in SMILES notation. In all, about 310,000 compounds went through this assay and about 14,000 (4.5%) showed an effect of 50% or more. The effect is printed as a negative number. The entries come from a sample that favours strong results as a whole.

The text below walks through data of publication PMC4336329 (PLoS ONE, 2015).
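Note: peak tail current of the secondary pulse compared with the same well before compound.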

Chain of human ether-à-go-go-related gene (hERG) potassium channel (Q12809 whole entry, looked up): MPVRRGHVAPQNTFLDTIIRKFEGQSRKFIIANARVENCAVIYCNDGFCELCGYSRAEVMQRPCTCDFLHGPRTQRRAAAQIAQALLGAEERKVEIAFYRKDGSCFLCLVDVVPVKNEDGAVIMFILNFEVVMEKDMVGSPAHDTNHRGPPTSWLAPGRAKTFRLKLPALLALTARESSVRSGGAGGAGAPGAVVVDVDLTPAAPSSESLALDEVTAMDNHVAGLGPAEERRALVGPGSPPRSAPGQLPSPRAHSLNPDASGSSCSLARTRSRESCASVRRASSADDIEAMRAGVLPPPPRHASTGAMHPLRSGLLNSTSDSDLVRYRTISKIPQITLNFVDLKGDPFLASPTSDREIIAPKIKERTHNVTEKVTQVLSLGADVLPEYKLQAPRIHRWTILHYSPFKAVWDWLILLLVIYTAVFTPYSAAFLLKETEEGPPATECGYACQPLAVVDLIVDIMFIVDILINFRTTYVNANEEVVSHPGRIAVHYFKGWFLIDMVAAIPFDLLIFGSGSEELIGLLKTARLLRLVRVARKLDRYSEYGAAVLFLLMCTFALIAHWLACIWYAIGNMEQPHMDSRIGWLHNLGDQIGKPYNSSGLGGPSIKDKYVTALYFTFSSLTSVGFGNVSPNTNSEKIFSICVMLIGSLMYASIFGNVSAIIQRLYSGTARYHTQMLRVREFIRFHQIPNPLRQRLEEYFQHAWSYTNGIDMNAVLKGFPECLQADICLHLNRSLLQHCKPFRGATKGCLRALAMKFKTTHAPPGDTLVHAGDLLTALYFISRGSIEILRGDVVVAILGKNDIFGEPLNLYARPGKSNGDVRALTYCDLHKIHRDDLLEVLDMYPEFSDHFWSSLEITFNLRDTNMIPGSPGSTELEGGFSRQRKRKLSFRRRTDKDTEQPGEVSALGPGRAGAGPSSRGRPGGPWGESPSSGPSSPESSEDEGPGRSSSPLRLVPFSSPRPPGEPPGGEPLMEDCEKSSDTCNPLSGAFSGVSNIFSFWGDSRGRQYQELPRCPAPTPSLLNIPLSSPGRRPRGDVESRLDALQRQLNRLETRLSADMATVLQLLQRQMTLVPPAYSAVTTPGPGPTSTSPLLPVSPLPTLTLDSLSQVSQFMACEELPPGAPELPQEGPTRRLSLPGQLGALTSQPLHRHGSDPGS

The assay has as its target human ether-à-go-go-related gene (hERG) potassium channel (human, UniProt Q12809). As to the kind of experiment: primary screen, population patch clamp on CHO cells stably expressing hERG; higher = less effect of the substance.
For `COCCN(C(=O)C1CC1)c1nnc(-c2cccc(C)c2)s1`, the “hERG current change (%, negative = inhibition) at 10uM” value is on record as -6.82%.

As to `Cc1ccc(C(=O)N/C(=C\c2ccc(Cl)cc2)C(=O)NCC2CCCO2)cc1` (stereo not shown), the “hERG current change (%, negative = inhibition) at 10uM” value is given as -49%.

Regarding `O=C(c1ccc(N2CCOCC2)c([N+](=O)[O-])c1)N1CCN(Cc2ccccc2)CC1`, the “hERG current change (%, negative = inhibition) at 10uM” value is reported as -66.9%.

On to `Cc1ccc(N(CC(=O)NCc2ccc(F)cc2)C(=O)c2ccco2)cc1C`, for which the “hERG current change (%, negative = inhibition) at 10uM” value is listed as -10.8%.

On to `O=C(CN1CCN(S(=O)(=O)N2CCOCC2)CC1)Nc1cc(Cl)ccc1Cl`, for which the “hERG current change (%, negative = inhibition) at 10uM” value is -55.2%.

For the compound `O=C(NN1C(=O)/C(=C/C=C/c2ccco2)SC1=S)c1ccncc1`, the “hERG current change (%, negative = inhibition) at 10uM” value is recorded as 15.3%.

Consider `CN1CCc2[nH]c3ccc(C(=O)NN)cc3c2C1`, for which the “hERG current change (%, negative = inhibition) at 10uM” value is listed as 5.22%.

As for `COC(=O)CSc1[nH]c2ccccc2c1[N+](=O)[O-]`, the “hERG current change (%, negative = inhibition) at 10uM” value was 7.33%.

With `CCN(CCn1cccn1)C(=O)C1CCC(=O)N(CCN2CCOCC2)C1` (stereo not shown), the “hERG current change (%, negative = inhibition) at 10uM” value is listed as 6.14%.

For `Cc1ccc(-n2ncc3c2CCCC3NC(=O)c2ocnc2C)cc1C` (stereo not shown), the “hERG current change (%, negative = inhibition) at 10uM” value is 1.26%.

As for `O=C(COc1ncnc2ccccc12)Nc1ccc(Cl)c(S(=O)(=O)N2CCOCC2)c1`, the “hERG current change (%, negative = inhibition) at 10uM” value is recorded as -13.5%.

In the case of `O=C(CSc1nc(-c2ccccc2)c(-c2ccccc2)o1)NC1CCS(=O)(=O)C1` (stereo not shown), the “hERG current change (%, negative = inhibition) at 10uM” value is listed as -27.1%.

For `CC(=O)OCc1nc2ccccc2s1`, the “hERG current change (%, negative = inhibition) at 10uM” value is 12%.

Turning to `Cc1ccc2[nH]c(=O)c(CN(Cc3ccccc3)C(=S)NCCCN(C)C)cc2c1`, the “hERG current change (%, negative = inhibition) at 10uM” value is recorded as -24.9%.

As to `COc1ccc(CCN(C)Cc2c(O)ccc3ccccc23)cc1OC`, the “hERG current change (%, negative = inhibition) at 10uM” value is listed as -74%.

For `CCN1CCN(CC(=O)Nc2cc(C(F)(F)F)ccc2OCCOC)CC1.O=C(O)C(=O)O`, the “hERG current change (%, negative = inhibition) at 10uM” value is -75.4%.

`O=C1CCC(=O)N1c1ccc(-c2nc3ccccc3s2)cc1`: the “hERG current change (%, negative = inhibition) at 10uM” value was 16%.

Take `O=C(Cn1c(=O)n(-c2cccc(Cl)c2)c(=O)n1CC(=O)N1CCCCC1)N1CCCCC1`: the “hERG current change (%, negative = inhibition) at 10uM” value is recorded as 4.64%.

As to `CCN1CCN(c2ccc(NC(=O)C(C)C)cc2Cl)CC1`, the “hERG current change (%, negative = inhibition) at 10uM” value is -20%.

As for `CN1C[C@@H]2C(c3ccc(Cl)nc3)C3(c4ccc(C#N)cc4)CC2(C3)[C@H]1c1ccccc1` (stereo partly shown), the “hERG current change (%, negative = inhibition) at 10uM” value was -54.9%.

Regarding `COc1ccc(N2CCN(Cc3cc(=O)oc4cc(C)c(Cl)cc34)CC2)cc1`, the “hERG current change (%, negative = inhibition) at 10uM” value is given as 8.44%.

`O=C(CSc1nc(NS(=O)(=O)c2ccccc2)cc(=O)[nH]1)Nc1ccccc1C(F)(F)F`: the “hERG current change (%, negative = inhibition) at 10uM” value worked out at 9.04%.

Regarding `COc1ccc(-c2nnc3sc(-c4ccccn4)nn23)cc1`, the “hERG current change (%, negative = inhibition) at 10uM” value is recorded as -13.2%.

As for `Cc1cccc(NS(=O)(=O)c2cc3c4c(c2)CCC(=O)N4CCC3)c1`, the “hERG current change (%, negative = inhibition) at 10uM” value was -21.6%.

For `CNC(=O)CSc1nnc(-c2ccncc2)n1Cc1ccccc1`, the “hERG current change (%, negative = inhibition) at 10uM” value is recorded as 9.26%.

On to `O=C(c1ccccc1)n1ccc2ccccc21`, for which the “hERG current change (%, negative = inhibition) at 10uM” value is on record as -28%.

Turning to `COc1nc(N)c(S(=O)(=O)c2ccccc2)cc1C#N`, the “hERG current change (%, negative = inhibition) at 10uM” value was -19%.

In the case of `COc1ccc(C(=O)N2CCC(C(=O)N3CCN(c4ccc(OC)cc4)CC3)CC2)cc1`, the “hERG current change (%, negative = inhibition) at 10uM” value worked out at -43.5%.

As for `Cn1c(CN2CCN(C(=O)c3ccco3)CC2)nc2cc([N+](=O)[O-])ccc21`, the “hERG current change (%, negative = inhibition) at 10uM” value is recorded as -60%.

Consider `Cc1ncc(CN2CCC(C(=O)Nc3cccc(-c4cscn4)c3)CC2)cn1`, for which the “hERG current change (%, negative = inhibition) at 10uM” value was -11.9%.

With `CCOC(=O)C1CCCN(c2nc3ccccc3nc2C(C#N)C(=O)OCC)C1` (stereo not shown), the “hERG current change (%, negative = inhibition) at 10uM” value is -14%.

As to `O=C1C2C3C=CC(C4CC34)C2C(=O)N1/N=C/c1ccc(-c2ccc(Cl)cc2[N+](=O)[O-])o1` (stereo not shown), the “hERG current change (%, negative = inhibition) at 10uM” value is -13.5%.

Take `C=CCNC(=S)N/N=C(\C)c1ccc(-n2ccnc2)cc1`: the “hERG current change (%, negative = inhibition) at 10uM” value was determined as -43%.

For the compound `COc1ccc(CNC(=O)CCn2ccc3cc(S(=O)(=O)N4CCCC4)ccc32)cc1`, the “hERG current change (%, negative = inhibition) at 10uM” value is given as -12.4%.

For `FC(F)(F)c1cccc(-c2noc(CN3CCOCC3)n2)c1`, the “hERG current change (%, negative = inhibition) at 10uM” value is given as 6.74%.

With `O=C(O)C(=O)O.OC(CNCc1ccc(Cl)cc1)COc1ccccc1` (stereo not shown), the “hERG current change (%, negative = inhibition) at 10uM” value stood at -41.9%.

Regarding `O=C(NC1CCN(Cc2ccccc2)CC1)c1cc(Br)c(Br)[nH]1`, the “hERG current change (%, negative = inhibition) at 10uM” value was -2.75%.

`CCN(CC)S(=O)(=O)c1cc(C(=O)Nc2cc(C)on2)c(Cl)cc1Cl`: the “hERG current change (%, negative = inhibition) at 10uM” value is on record as 12.3%.

As to `Cc1cccc(C)c1NC(=O)CN(C)S(=O)(=O)c1ccc(-c2ccc(=O)[nH]n2)s1`, the “hERG current change (%, negative = inhibition) at 10uM” value is -51.7%.

Turning to `COc1ccc(N(CC(=O)NCc2ccc(F)cc2)S(=O)(=O)c2c(C)n[nH]c2C)cc1`, the “hERG current change (%, negative = inhibition) at 10uM” value is on record as -26.5%.

With `CCC(=O)NC1CC2CCCC(C1)N2Cc1ccc(C)cc1` (stereo not shown), the “hERG current change (%, negative = inhibition) at 10uM” value came to -37.4%.

As for `O=C(N/C(=C/c1ccc(Br)cc1)C(=O)N1CCOCC1)c1ccc(Br)o1`, the “hERG current change (%, negative = inhibition) at 10uM” value was -70.2%.

On to `COc1ccc(Nc2nc(-c3ccccc3)c3ccccc3n2)cc1`, for which the “hERG current change (%, negative = inhibition) at 10uM” value is reported as -5.22%.

As for `CC1CCCN(CCOCCOc2ccccc2-c2ccccc2)C1.O=C(O)C(=O)O` (stereo not shown), the “hERG current change (%, negative = inhibition) at 10uM” value was -72.9%.

For the compound `Cc1cc(NCc2ccccc2)c2ccccc2n1.Cl`, the “hERG current change (%, negative = inhibition) at 10uM” value is listed as -67.5%.

For the compound `O=C(COC(=O)c1cc(S(=O)(=O)N2CCOCC2)ccc1F)NC1CCCCC1`, the “hERG current change (%, negative = inhibition) at 10uM” value is given as -2.25%.
